Assay results as given in PubChem BioAssay AID686979 (National Center for Advancing Translational Sciences (NCATS), 2013).
Where “and” joins values, the source holds several entries; their conditions need not be identical. Identical values can stand only once. Among all 420,000 compounds or so, about 50,000 (12%) were called active. Inconclusive results (about 26%) are left out. This is one part of a sample in which actives are shown more often than they occur. Calls come from the whole dose curve; as a rule, active = well fitted inhibition curve with a large enough effect; inconclusive = small, poorly fitted or top-dose-only effect; inactive = flat fitted curve, though single readings scatter.
% is set by controls: 0 for no effect and ±100 for the full control effect; potency is the fitted concentration of half-maximal effect.

Test: qHTS for Inhibitors of human tyrosyl-DNA phosphodiesterase 1 (TDP1): qHTS in cells in presence of CPT; note: nearly all actives have a fitted effect of over 55% in size
Settings: chicken DT40 Tdp1-/-;hTDP1 cells + 20 nM CPT, ATP luminescence, 48 h; series mostly up to 46.2 µM; activity change, negative = growth inhibition: at the top concentration
Summary of the method: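 Chicken DT40 Tdp1-/- cells complemented with human TDP1, 400 cells/well, exposed to compounds plus 20 nM camptothecin for at least 48 h at 37 C; viability read as ATP content by CellTiter-Glo luminescence.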
For `Fc1ccc(-c2nc(Nc3cccc(Cl)c3)nc3c2COc2ccccc2-3)cc1`, the “activity change, negative = growth inhibition” value was -23.3% (inactive). With `CCN(CC)c1ccc2cc(C(N)=O)/c(=N\NC(=O)c3ccncc3)oc2c1` the Potency was 16.4 µM (active). In the case of `CC(NC(=O)COc1ccc(-c2ccccc2)cc1)C1CCCO1` (stereo not given), the Potency is reported as 20.6 µM (active). With `COc1ccc(CNC(=O)C2CCN(C(=O)c3ccccc3)CC2)cc1` the “activity change, negative = growth inhibition” value was -10.8% (inactive). With `COC(=O)Cn1cc(/C=C/[N+](=O)[O-])c2ccccc21` the Potency was 10.3 µM (active). For `Cc1ccc(N(NC(=O)C(C)(C)O)C(=O)c2ccccc2)cc1C`, the “activity change, negative = growth inhibition” value was -9.93% (inactive). With `Cc1nc2ccccc2c(=O)n1Cc1ccc([N+](=O)[O-])cc1` the “activity change, negative = growth inhibition” value was -21.5% (inactive). In the case of `Cc1nnsc1C(=O)NCc1c(F)cccc1Cl`, the “activity change, negative = growth inhibition” value is reported as -1.82% (inactive). With `Brc1ccc(OCCn2ccnc2)cc1` the “activity change, negative = growth inhibition” value was -13.2% (inactive). For `OCC1(Cc2ccccc2C(F)(F)F)CCN(Cc2cccc3cnccc23)CC1`, the “activity change, negative = growth inhibition” value was -4.82% (inactive). With `O=C(COC(=O)c1ncc(Cl)c(Cl)c1Cl)NNC(=O)c1ccccc1` the “activity change, negative = growth inhibition” value was -26.2% (inactive). For `NC(=O)c1cc(S(=O)(=O)NCCCc2ccco2)cs1`, the “activity change, negative = growth inhibition” value was -27.2% (inactive). With `CSc1ncc(C(=O)NCc2ccccc2Cl)c(C(F)(F)F)n1` the “activity change, negative = growth inhibition” value was -20.8% (inactive). With `CCN(CC)S(=O)(=O)c1ccc(-c2cn3ccc(C)cc3n2)cc1` the “activity change, negative = growth inhibition” value was -7.04% (inactive). For `COC(=O)C1=C(C)NC(=S)NC1c1ccc(OCC(=O)N2CC(C)OC(C)C2)c(OC)c1` (stereo not given), the “activity change, negative = growth inhibition” value was -17.4% (inactive). With `CC(=O)Nc1ccc(S(=O)(=O)NC2(C(F)(F)F)C(=O)NC(C)=C2C#N)cc1` (stereo not given) the “activity change, negative = growth inhibition” value was -13.2% (inactive). With `O=C(NCCCN1CCCCC1)C1CCCN(c2ncnc3c2nc2n3CCCCC2)C1` (stereo not given) the “activity change, negative = growth inhibition” value was 4.33% (inactive). In the case of `CCOc1cc(NC(=O)Nc2ccccc2)c(OCC)cc1NC(=O)CC`, the “activity change, negative = growth inhibition” value is reported as 1.31% (inactive). With `Cc1ccc(C(=O)CSc2ccccc2C(=O)O)cc1` the “activity change, negative = growth inhibition” value was -2.04% (inactive). With `O=C(Nc1cccnc1Oc1ncnc2cc(Cl)ccc12)c1ccc(F)cc1` the “activity change, negative = growth inhibition” value was 8.31% (inactive). In the case of `CC1(C(=O)NS(=O)(=O)c2ccccc2)CCN1C(=O)c1ccccc1` (stereo not given), the “activity change, negative = growth inhibition” value is reported as 5.22% (inactive). With `Cc1ccccc1OCC(=O)Nc1nc(C)c(C(=O)N(C)C)s1` the “activity change, negative = growth inhibition” value was -13.6% (inactive). With `COCCCNc1nc2c(-c3cccc(C)c3)nnn2c2ccc(Cl)cc12` the Potency was 11.6 µM (active). For `O=[N+]([O-])c1ccccc1S(=O)(=O)Nc1cccc2cccnc12`, the Potency was 794 nM (active) and 3.26 µM (active). For `O=C(c1ccc(Br)o1)N1CCN(CCOc2ccccc2)CC1`, the “activity change, negative = growth inhibition” value was -15.3% (inactive). In the case of `CCCCCN(C(=O)CCC(=O)OCCOc1ccc(OC)cc1)c1c(N)n(CCCC)c(=O)[nH]c1=O`, the “activity change, negative = growth inhibition” value is reported as -25.6% (inactive). In the case of `CC(C)CC(=O)NC(=S)Nc1cc(C(=O)O)ccc1Cl`, the “activity change, negative = growth inhibition” value is reported as -1.14% (inactive). For `COc1cccc(C(=O)NC(=O)Nc2nc(C)cc(C(F)(F)F)n2)c1`, the “activity change, negative = growth inhibition” value was -1.3% (inactive). With `O=C(C[C@H]1C[C@H]2c3cc(NS(=O)(=O)c4ccc(F)cc4)ccc3O[C@H]2[C@H](CO)O1)NCc1cc(F)ccc1F` the Potency was 16.4 µM (active). With `Cc1ccc(NC(=O)N2CCC(C(=O)NCc3ccc(F)cc3)CC2)cc1` the “activity change, negative = growth inhibition” value was -17.6% (inactive). For `COC(=O)c1ccc(NC(=O)CSc2nc(N)c(NC(=O)c3ccc(Br)o3)c(=O)[nH]2)cc1`, the “activity change, negative = growth inhibition” value was 1.82% (inactive). In the case of `O=S(=O)(c1ccc(Br)cc1)n1ccc2ccccc21`, the Potency is reported as 13 µM (active). With `COCCNC(=O)CN(Cc1ccco1)C(=O)CCC(=O)Nc1nccs1` the “activity change, negative = growth inhibition” value was 1.07% (inactive). With `O=C(Cn1nc(C(=O)O)c2ccccc2c1=O)Nc1ccc(F)cc1` the “activity change, negative = growth inhibition” value was -16.6% (inactive). In the case of `COC(=O)c1ccc(C)c(NC(=O)Cn2c(C)csc2=O)c1`, the “activity change, negative = growth inhibition” value is reported as -8.88% (inactive). For `CO[C@]1(NC(=O)CSC(F)F)C(=O)N2C(C(=O)O)=C(CSc3nnnn3CCO)CO[C@H]21`, the “activity change, negative = growth inhibition” value was 1.05% (inactive). With `COc1ccc(CNC(=O)CCCn2nc(C)c([N+](=O)[O-])c2C)cc1` the “activity change, negative = growth inhibition” value was 3.66% (inactive). For `COc1ccc(NC(=O)CCCC2CCCCC2)c(OC)c1`, the “activity change, negative = growth inhibition” value was -22.4% (inactive). In the case of `c1ccc2cc(CCCc3cc4ccccc4cn3)ncc2c1`, the “activity change, negative = growth inhibition” value is reported as -26.5% (inactive). For `COc1cccc(NC(=O)C/C(C)=N/NC(=O)C2CCCCC2)c1`, the “activity change, negative = growth inhibition” value was -21.1% (inactive). For `COc1ccc(C(=O)Nc2ccc(C(=O)NCC3CCCO3)cc2)c(OC)c1OC` (stereo not given), the “activity change, negative = growth inhibition” value was 0.208% (inactive). In the case of `Cc1cccc([C@@H]2[C@@H]3C(=O)N(Cc4ccccc4)C(=O)[C@@H]3[C@]3(Cc4ccc(Cl)cc4)C(=O)N(c4cccc(Cl)c4)C(=O)N23)c1`, the “activity change, negative = growth inhibition” value is reported as 9.53% (inactive). For `CCCc1c(C(=O)Nc2ccc(F)cc2)cnn1-c1ccccc1`, the Potency was 14.6 µM (active). For `COC1=CC(=O)OC(C)(c2ccccc2)C1` (stereo not given), the “activity change, negative = growth inhibition” value was -20% (inactive). In the case of `O=C1Nc2ccc(Br)cc2/C1=N/N=C/C1=C(N2CCOCC2)C(=C\c2ccccc2)/CC1`, the Potency is reported as 16.4 µM (active). For `CCN(CC)S(=O)(=O)c1ccc(C(=O)N2CCN(C3=NS(=O)(=O)c4ccccc43)CC2)cc1`, the “activity change, negative = growth inhibition” value was -16.6% (inactive). With `CC1CCCCC1NC(=O)Cn1c(=O)cnc2ccccc21` (stereo not given) the “activity change, negative = growth inhibition” value was 0.78% (inactive). With `CCOC(=O)C1=C(CC)Nc2ccccc2N=C1NC(=O)c1cccc(S(=O)(=O)N2CCCC2)c1` the “activity change, negative = growth inhibition” value was -21.8% (inactive). In the case of `O=C(CSc1ncc(CO)n1Cc1ccc(F)cc1)NCc1ccco1`, the “activity change, negative = growth inhibition” value is reported as -8.88% (inactive). With `NC(=O)c1sc(-c2ccsc2)cc1N` the “activity change, negative = growth inhibition” value was 3.43% (inactive). With `Cc1cc(NC(=O)CSC2=NS(=O)(=O)c3cc(Cl)ccc3N2)no1` the “activity change, negative = growth inhibition” value was 18.3% (inactive). In the case of `CCc1ccc(C(=O)NC(=S)Nc2ccccc2N2CCOCC2)cc1`, the “activity change, negative = growth inhibition” value is reported as -29.2% (inactive). In the case of `CC1CN(C(=O)CCC(=O)NC2CCN(Cc3ccccc3)CC2)c2ccccc2O1` (stereo not given), the Potency is reported as 23.1 µM (active). In the case of `Cc1ccc2c(c1)c1c(c(=O)n(-c3ccccc3)c(=O)n1CC(=O)c1ccc(Cl)cc1)n2C`, the “activity change, negative = growth inhibition” value is reported as -3.09% (inactive). In the case of `O=C1/C(=C\c2cccnc2)CN(Cc2ccccc2)C/C1=C\c1cccnc1`, the Potency is reported as 5.17 µM (active). In the case of `COc1ccc(-c2c(C)c3ccc(O)c(CN4CCN(C)CC4)c3oc2=O)cc1OC`, the “activity change, negative = growth inhibition” value is reported as -29.5% (inactive). With `COC(=O)c1ccc2ccccc2c1OC1OC(CO)C(O)C(O)C1NC(C)=O` (stereo not given) the “activity change, negative = growth inhibition” value was -14.5% (inactive). With `COc1ccccc1OCc1nnc(SCC(N)=O)n1-c1ccccc1` the “activity change, negative = growth inhibition” value was 12.4% (inactive). In the case of `CSc1ccccc1NC(=O)Cc1ccc(Br)cc1`, the “activity change, negative = growth inhibition” value is reported as -16.6% (inactive). With `NS(=O)(=O)c1ccc(CCNC(=O)CNC(=O)Cc2ccccc2)cc1` the “activity change, negative = growth inhibition” value was 9.87% (inactive). With `CCCC(=O)N1CCC1(C)C(=O)NCc1ccc(SC)cc1` (stereo not given) the “activity change, negative = growth inhibition” value was -26.1% (inactive). In the case of `COc1ccccc1CNC(=O)Cn1c(=O)oc2cc(Cl)ccc21`, the “activity change, negative = growth inhibition” value is reported as -27.3% (inactive). In the case of `Cc1cccc(S(=O)(=O)c2cn(Cc3ccccc3)c3cc(N4CCOCC4)c(F)cc3c2=O)c1`, the Potency is reported as 6.51 µM (active). In the case of `Cc1ccc(S(=O)(=O)N2CCCCC2)cc1NC(=O)c1cccnc1`, the “activity change, negative = growth inhibition” value is reported as -16% (inactive). In the case of `O=C(/C=C/c1ccc(Cl)cc1)N1CCN(c2ccccc2[N+](=O)[O-])CC1`, the “activity change, negative = growth inhibition” value is reported as -6.66% (inactive).
